# The antibiotic and cytotoxicity screens of Wong et al. (2023)
# Out of some 39,000 compounds screened, about 3,300 (8.5%) were called active. The list comes from a sample in which actives are over-represented; it also holds similar structures and randomly drawn compounds.
# Test system: HepG2
# Experiment: cytotoxicity call (relative viability < 0.9)
# Settings: 10 µM
row,SMILES,cytotoxicity call
1,CC(C)Cn1cnc2ccccc21,inactive
2,C[C@H]1CN([C@@H](C)CO)C(=O)c2cc(C#CC3CC3)cnc2O[C@H]1CN(C)S(=O)(=O)c1cccc(F)c1,inactive
3,C[C@H](CO)N1C[C@H](C)[C@@H](CN(C)C(=O)Nc2cccc3ccccc23)Oc2ccc(NC(=O)Cc3ccccc3)cc2CC1=O,inactive
4,C[C@H](CO)N1C[C@H](C)[C@@H](CN(C)Cc2ccc(C(F)(F)F)cc2)Oc2ccc(NC(=O)Nc3ccc(C(F)(F)F)cc3)cc2C1=O,inactive
5,C[C@@H]1CN([C@H](C)CO)C(=O)c2ccccc2-c2ccccc2CO[C@H]1CN(C)C(=O)Nc1ccc(-c2ccccc2)cc1,active
6,COc1ccc([Si](C)(C)[C@H]2[C@H](CC(=O)N(CCO)Cc3ccccc3)O[C@@]3(C(=O)N(C)c4c(Br)cc(C)cc43)[C@@H]2C)cc1,active
7,COc1ccc(NC(=O)N(C)C[C@H]2Oc3ncc(C#C[C@H](C)O)cc3C(=O)N([C@@H](C)CO)C[C@H]2C)cc1,inactive
8,C[C@H](CO)N1C[C@H](C)[C@@H](CN(C)Cc2ccccc2)OCCCC[C@H](C)Oc2ccc(NS(=O)(=O)c3cccs3)cc2C1=O,inactive
9,C[C@H](CO)N1C[C@H](C)[C@@H](CN(C)Cc2ccc(Oc3ccccc3)cc2)Oc2ccc(NC(=O)Cc3ccccc3)cc2CC1=O,inactive
10,CNC(C)C1CCC(N)C(OC2C(N)CC(N)C(OC3OCC(C)(O)C(NC)C3O)C2O)O1.O=S(=O)(O)O (stereo not drawn),active
11,C[C@@H]1CN([C@@H](C)CO)C(=O)c2cc(NS(=O)(=O)c3cn(C)cn3)ccc2O[C@@H](C)CCCCO[C@H]1CN(C)C(=O)CCCN(C)C,inactive
12,CC(C)NC(=O)N(C)C[C@H]1OCCCC[C@@H](C)Oc2ccc(NC(=O)Nc3ccc(C(F)(F)F)cc3)cc2C(=O)N([C@@H](C)CO)C[C@H]1C,inactive
13,C[C@H]1CN([C@@H](C)CO)C(=O)c2cc(NC(=O)C3CCCCC3)ccc2O[C@@H]1CN(C)Cc1ccc(-c2ccccc2)cc1,inactive
14,C=C(C)C1CCC2(CO)CCC3(C)C(CCC4C5(C)CCC(O)C(C)(C)C5CCC43C)C12 (stereo not drawn),active
15,COCCN1CCCn2c(nc(CNS(C)(=O)=O)cc2=O)C1,inactive
16,COCCOC(=O)N1C(=O)[C@@]2(c3ccccc31)[C@H](c1ccc(O)cc1)N1[C@H](c3ccccc3)[C@H](c3ccccc3)OC(=O)[C@H]1[C@@H]2C(=O)N1CCc2cc(OC)c(OC)cc2C1,inactive
17,Cc1ccc(S(=O)(=O)N(C)C[C@H]2Oc3ccc(NC(=O)CCN4CCOCC4)cc3CC(=O)N([C@H](C)CO)C[C@@H]2C)cc1,inactive
18,Cc1ccc(S(=O)(=O)Nc2ccc3c(c2)C(=O)N([C@@H](C)CO)C[C@H](C)[C@@H](CN(C)Cc2ccc4c(c2)OCO4)OCCCC[C@@H](C)O3)cc1,inactive
19,C[C@@H]1CN([C@H](C)CO)C(=O)c2cccc(NC(=O)c3ccncc3)c2O[C@H]1CN(C)S(=O)(=O)c1cn(C)cn1,inactive
20,C[C@@H]1CCCCO[C@H](CN(C)C(=O)Nc2ccccc2)[C@@H](C)CN([C@H](C)CO)C(=O)c2cc(NC(=O)Nc3cccc4ccccc34)ccc2O1,inactive

row,SMILES,cytotoxicity call
1,COCC(=O)N1C[C@H](C)[C@@H](OC)CN(C)C(=O)c2cc(NC(=O)c3cc(C)on3)ccc2OC[C@H]1C,inactive
2,C[C@@H]1CN([C@H](C)CO)C(=O)c2cc(NC(=O)Nc3ccccc3)ccc2O[C@@H](C)CCCCO[C@H]1CN(C)C(=O)NC1CCCCC1,active
3,COc1cccc(S(=O)(=O)N[C@H]2CC[C@@H](CC(=O)NC3CCC3)O[C@H]2CO)c1,inactive
4,C[C@H](CO)N1C[C@H](C)[C@H](CN(C)CC2CCCCC2)OCCCC[C@H](C)Oc2ccc(NC(=O)Nc3ccc4c(c3)OCO4)cc2C1=O,active
5,C[C@H](CO)N1C[C@H](C)[C@H](CN(C)Cc2ccc3c(c2)OCO3)OCCCC[C@H](C)Oc2ccc(NC(=O)Nc3ccc(F)cc3)cc2C1=O,inactive
6,C[C@H]1CCCCO[C@@H](CN(C)Cc2ccc3c(c2)OCO3)[C@@H](C)CN([C@@H](C)CO)C(=O)c2cc(NS(=O)(=O)c3ccc(F)cc3)ccc2O1,inactive
7,Cc1ccc(S(=O)(=O)Nc2ccc3c(c2)C(=O)N([C@@H](C)CO)C[C@H](C)[C@@H](CN(C)C(=O)Nc2ccc(C(F)(F)F)cc2)OCCCC[C@@H](C)O3)cc1,active
8,CC(C)c1c(O)ccc2c1CCC1C(C)(C)C(=O)CCC21C (stereo not drawn),inactive
9,C=CC[C@@H](CC(=O)NCCO)C(=O)N[C@H](COC(=O)[C@H](CC=C)CC(=O)OC(C)(C)C)Cc1c[nH]c2ccccc12,inactive
10,O=C(N[C@H](c1ccc(F)cc1)c1ccc2ccccc2n1)C1CCN(CCOc2ccc(Cl)cc2Cl)CC1,inactive
11,O=C1CN(S(=O)(=O)Cc2ccccc2)C[C@H]2[C@H](c3ccc(C#Cc4cccc(F)c4)cc3)[C@@H](CO)N12,active
12,NC(=O)c1cccnc1N1CCN(C(=O)[C@@H]2CC(=O)N(C3CC3)C2)CC1,inactive
13,C[C@@H]1CN([C@@H](C)CO)C(=O)Cc2cc(NS(=O)(=O)c3ccccc3)ccc2O[C@@H]1CN(C)S(C)(=O)=O,inactive
14,Cc1ccc(S(=O)(=O)N2C[C@H](O)COC[C@@H]3O[C@H](CC(=O)N[C@H]4CCN(Cc5ccccc5)C4)CC[C@H]32)cc1,inactive
15,O=C(C[C@@H]1C[C@H]2c3cc(NS(=O)(=O)c4ccc(F)cc4)ccc3O[C@H]2[C@@H](CO)O1)NCc1ccccc1F,inactive
16,Cc1cc(C(=O)Nc2cccc3c2O[C@@H](CN(C)S(=O)(=O)c2cn(C)cn2)[C@@H](C)CN([C@H](C)CO)C3=O)n(C)n1,inactive
17,O=C(CCCCCC(=O)Nc1ccccc1O)N/N=C/[C@H](O)[C@@H](O)[C@H](O)[C@H](O)CO[C@H]1O[C@H](CO)[C@H](O)[C@H](O)[C@H]1O,inactive
18,C[C@H]1CN([C@@H](C)CO)C(=O)c2cccc(NC(=O)CCCCCC(=O)Nc3ccccc3N)c2O[C@@H]1CN(C)C(=O)Nc1ccc(C(F)(F)F)cc1,inactive
19,COc1ccc(CN(C)C[C@@H]2Oc3c(NC(=O)c4ccc(-c5nccs5)cc4)cccc3C(=O)N([C@H](C)CO)C[C@@H]2C)cc1,inactive
20,C=CCC[C@H](Cc1ccc(F)cc1)C(=O)OC[C@@H](NC(=O)[C@@H](CC=C)CC(=O)N[C@H](CO)Cc1ccccc1)C(C)(C)C,inactive

row,SMILES,cytotoxicity call
1,CN(C)CC(=O)N1CC2(C1)[C@H](c1ccccc1)[C@H](CO)N2S(C)(=O)=O,inactive
2,COc1ccc(S(=O)(=O)N(C)C[C@H]2Oc3ccc(NC(=O)Nc4c(C)noc4C)cc3CC(=O)N([C@@H](C)CO)C[C@@H]2C)cc1,inactive
3,C[C@@H]1CN([C@@H](C)CO)C(=O)Cc2cc(NS(C)(=O)=O)ccc2O[C@H]1CN(C)S(=O)(=O)c1cn(C)cn1,inactive
4,S=C1NCNCN1,inactive
5,C[C@@H]1CCCCO[C@@H](CN(C)C(=O)Cc2ccccc2)[C@H](C)CN([C@H](C)CO)C(=O)c2cc(NC(=O)Nc3ccc(F)cc3)ccc2O1,active
6,O=C1CN(S(=O)(=O)Cc2ccccc2)C[C@H]2[C@@H](c3ccc(C#Cc4ccc(F)cc4)cc3)[C@@H](CO)N12,inactive
7,C[C@@H]1CN([C@@H](C)CO)C(=O)c2cccc(NC(=O)c3ccc(-c4nccs4)cc3)c2O[C@@H]1CN(C)Cc1ccc(Oc2ccccc2)cc1,inactive
8,O=C(O)/C=C/c1cnc[nH]1,inactive
9,CNCCC=C1c2ccccc2CCc2ccccc21.Cl,active
10,NC(=O)NCc1ccccn1,inactive
11,CC1CCC2(C)C(C=O)=CCCC2C1(C)CC1OC(O)C(=O)C12CO2 (stereo not drawn),active
12,CCCCCCOc1cccc(N)c1,inactive
13,Cc1cc(C(=O)Nc2cccc3c2O[C@H](CN(C)C(=O)Nc2c(C)noc2C)[C@H](C)CN([C@H](C)CO)C3=O)n(C)n1,inactive
14,C[C@H]1CN([C@@H](C)CO)C(=O)c2cc(C#CC3(O)CCCC3)cnc2O[C@H]1CN(C)S(=O)(=O)c1cccc(F)c1,inactive
15,C[C@H](CO)N1C[C@H](C)[C@H](CN(C)C(=O)Nc2ccc(C(F)(F)F)cc2)Oc2ccc(NC(=O)C3CCCCC3)cc2CC1=O,inactive
16,Cc1ccc(OC(=O)N(C)C[C@@H]2OCc3ccccc3-c3ccccc3C(=O)N([C@@H](C)CO)C[C@H]2C)cc1,inactive
17,CCS(=O)(=O)N1C[C@]2(CN(Cc3cccc(c3)Cl)[C@H](CO)c3c2c2ccc(cc2n3C)OC)C1,inactive
18,CO[C@H]1CN(C)C(=O)c2ccc(NS(C)(=O)=O)cc2OC[C@@H](C)N(C(=O)C2CCCCC2)C[C@@H]1C,inactive
